Assay results taken from PubChem BioAssay AID875 (National Center for Advancing Translational Sciences (NCATS), 2007).
About 35 (0.05%) of roughly 75,000 compounds were called active. A call without a number means that no potency is given here. Only a selection was taken, and actives are over-represented in it overall. Unmarked numbers belong to inactive results. The call rests on the fitted dose curve; in most records, active means well fitted inhibition curve with a large enough effect; inconclusive means small, poorly fitted or top-dose-only effect; inactive means no such curve, though single readings can be large or run the other way.

target: Breast cancer type 1 susceptibility protein (Homo sapiens) (UniProt P38398); assay: qHTS Assay for Inhibitors of BRCT-Phosphoprotein Interaction (Green Fluorophore); settings: BRCA1 BRCT-phosphopeptide binding, green fluorescence polarization; series mostly up to 76.9 µM
Experimental: NIH Molecular Libraries Screening Centers Network [MLSCN]
NIH Chemical Genomics Center [NCGC]
PI Name: Natarajan, Amarnath; University of Texas
A complex of BRCT (C-terminal portion of BRCA1, MW ~35 kDa, His-tagged) and fluorescently labeled pBACH1 phosphorylated 10 aa peptide fragment of BACH1, a helicase implicated in DNA repair, is incubated with library members. Inhibitors of BRCT-pBACH1 binding are detected by a decrease in the fluorescence polarization (FP) of the fluorophore. In order to minimize the effect of fluorescence artifacts and to increase the overall robustness of the screen, the compound library members were incubated in separate reactions with fluorescein labeled probe-protein complexes. Protein and labeled probes were supplied by Dr. Amarnath Natarajan, Department of Pharmacology and Toxicology, University of Texas Medical Branch Galveston, TX.
Assay Buffer: 16mM Na2HPO4, 4 mM NaH2PO4, 150 mM NaCl, 1 mM EDTA, 1 mM DTT, 0.02% NaN3, and 0.01% Tween 20 at pH 7.3.
100 nM labeled decapeptide/250 nM protein in columns 1, 2, 5 - 48. Titration of unlabeled decapeptide control (from 10 mM, then 1:2 dilution in duplicate) pin-transferred to column 2, rows 1 to 16. Column 1 is neutral.
Three uL of reagents were dispensed to 1536-well Greiner black solid-bottom plates. Compounds and controls (23 nL) were transferred
via Kalypsys PinTool. The plates were incubated for 12 min at room temperature, and then read on ViewLux (Perkin-Elmer) High throughput CCD imager using FITC for the fluorescein-labeled decapeptide probe polarization filter sets. During dispense, reagent bottles were kept submerged into 4 deg C water bath and all liquid lines were covered with aluminum foil to minimize probe and protein degradation. All screening operations were performed on a Kalypsys robotic system (Kalypsys, Inc., San Diego, CA) containing one RX-130 and two RX-90 anthropomorphic robotic arms. The timing and order of assay plates passing through the screening system were adjusted such that each compound library plate was assayed against the fluorescein- and rhodamine-labeled assay systems at immediately adjacent time points.
Potency means the concentration at half of the fitted maximal effect.

Breast cancer type 1 susceptibility protein (Homo sapiens), sequence (P38398 whole entry, looked up): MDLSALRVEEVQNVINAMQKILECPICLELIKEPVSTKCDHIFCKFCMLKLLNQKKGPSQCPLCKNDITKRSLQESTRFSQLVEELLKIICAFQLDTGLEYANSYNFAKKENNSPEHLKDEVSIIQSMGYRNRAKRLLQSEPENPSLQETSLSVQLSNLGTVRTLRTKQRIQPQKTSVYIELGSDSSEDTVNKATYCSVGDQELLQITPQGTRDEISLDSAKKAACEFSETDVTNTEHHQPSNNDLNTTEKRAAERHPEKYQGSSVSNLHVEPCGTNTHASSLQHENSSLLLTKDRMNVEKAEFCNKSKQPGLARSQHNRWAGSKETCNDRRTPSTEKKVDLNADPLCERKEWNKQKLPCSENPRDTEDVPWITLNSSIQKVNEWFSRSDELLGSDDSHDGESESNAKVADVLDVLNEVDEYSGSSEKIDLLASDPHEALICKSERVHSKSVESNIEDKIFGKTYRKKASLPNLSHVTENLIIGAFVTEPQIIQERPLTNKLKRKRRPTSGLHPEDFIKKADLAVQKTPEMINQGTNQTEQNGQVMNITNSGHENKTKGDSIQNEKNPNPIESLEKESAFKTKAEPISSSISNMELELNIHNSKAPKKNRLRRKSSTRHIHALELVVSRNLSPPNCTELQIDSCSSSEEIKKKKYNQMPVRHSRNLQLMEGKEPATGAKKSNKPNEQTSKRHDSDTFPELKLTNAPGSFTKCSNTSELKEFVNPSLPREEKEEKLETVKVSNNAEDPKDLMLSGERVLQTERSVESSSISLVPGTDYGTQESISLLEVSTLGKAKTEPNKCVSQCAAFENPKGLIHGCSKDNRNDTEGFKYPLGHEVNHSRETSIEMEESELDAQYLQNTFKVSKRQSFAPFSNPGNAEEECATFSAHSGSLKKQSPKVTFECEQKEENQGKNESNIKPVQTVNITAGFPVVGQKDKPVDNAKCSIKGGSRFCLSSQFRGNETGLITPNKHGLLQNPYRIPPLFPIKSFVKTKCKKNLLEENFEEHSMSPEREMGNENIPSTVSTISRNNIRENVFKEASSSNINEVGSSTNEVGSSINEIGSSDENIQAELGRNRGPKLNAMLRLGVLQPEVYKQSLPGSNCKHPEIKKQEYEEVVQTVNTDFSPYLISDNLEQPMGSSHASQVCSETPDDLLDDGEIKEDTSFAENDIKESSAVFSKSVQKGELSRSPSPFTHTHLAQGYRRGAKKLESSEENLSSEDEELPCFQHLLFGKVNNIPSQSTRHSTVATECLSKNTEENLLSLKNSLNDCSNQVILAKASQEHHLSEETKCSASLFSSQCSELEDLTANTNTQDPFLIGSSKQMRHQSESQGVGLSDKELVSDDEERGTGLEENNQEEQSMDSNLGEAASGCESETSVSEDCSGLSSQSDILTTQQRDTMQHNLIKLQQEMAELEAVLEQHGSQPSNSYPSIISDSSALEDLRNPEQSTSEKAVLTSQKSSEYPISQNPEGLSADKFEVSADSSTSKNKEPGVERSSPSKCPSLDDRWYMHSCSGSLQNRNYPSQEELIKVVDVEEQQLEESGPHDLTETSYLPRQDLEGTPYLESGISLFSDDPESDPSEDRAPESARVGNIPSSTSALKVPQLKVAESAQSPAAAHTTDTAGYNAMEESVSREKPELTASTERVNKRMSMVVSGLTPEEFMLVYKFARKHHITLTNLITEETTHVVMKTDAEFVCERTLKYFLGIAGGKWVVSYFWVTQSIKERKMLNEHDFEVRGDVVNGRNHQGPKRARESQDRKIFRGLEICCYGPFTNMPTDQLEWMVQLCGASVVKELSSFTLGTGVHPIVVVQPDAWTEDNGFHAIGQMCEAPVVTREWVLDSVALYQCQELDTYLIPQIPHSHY

Row | SMILES | activity change, negative = inhibition | Potency
1 | Cc1cccc2c3c(ccc12)C1=C(C(=O)C3=O)C(C)CO1 (stereo not drawn) | inactive | 
2 | CCSc1ncnc2c(C#N)c3n(c12)CCCCC3 | inactive | 
3 | CCc1nc(Nc2ccc3nccnc3c2)c2oc3ccccc3c2n1 | inactive | 
4 | O=C(C(Cc1ccccc1)n1cccc1)N1CCN(C2CCCCC2)CC1 (stereo not drawn) | inactive | 
5 | CC(C)n1c(C(O)c2ccccc2)nc2ccccc21 (stereo not drawn) | inactive | 
6 | Cc1cc(N=CC2=C(O)CCCC2=O)no1 | inactive | 
7 | C/C(=C\C(=O)c1ccccc1)Nc1cccc(O)c1 | inactive | 
8 | Cc1cnc(CNc2cc(-c3c(C)noc3C)ncn2)cn1 | inactive | 
9 | O=C(NC1CCCC1)c1ccc(Br)s1 | inactive | 
10 | c1ccc2c(CNn3cnnc3)cccc2c1 | inactive | 
11 | Cn1c(SCC(=O)Nc2cccc(NC(=O)c3cccs3)c2)nnc1-c1ccncc1 | inactive | 
12 | CC(=O)Nc1ccc(S(=O)(=O)N2CCSCC2)cc1 | inactive | 
13 | Cc1ccc(S(=O)(=O)C(C#N)c2nc3ccccc3nc2N2CCCC2)cc1C (stereo not drawn) | inactive | 
14 | CCOc1ccc(Cn2nnc(C(=O)NCc3ccccc3)c2N)cc1 | inactive | 
15 | CCOC(=O)Nc1ccccc1N1C(=O)c2ccccc2C1=O | inactive | 
16 | CN1CCCC1CCO[C@@](C)(c1ccccc1)c1ccc(Cl)cc1 (stereo partly drawn) | -4.61% [at 3.08 µM] | 
17 | CCCOc1ccc(C2C(C(=O)c3ccc(C)o3)=C(O)C(=O)N2CCCn2ccnc2)cc1 (stereo not drawn) | inactive | 
18 | COCc1[nH]nc2c1C(C1C=CCCC1)C(C#N)=C(N)O2 (stereo not drawn) | inactive | 
19 | O=C1c2ccccc2S(=O)(=O)N1CC(O)Cn1c2ccccc2c2ccccc21 (stereo not drawn) | inactive | 
20 | COc1ccc(C2C3=C(CC(C)(C)CC3=O)Oc3ncn4nc(-c5cccnc5)nc4c32)cc1OC (stereo not drawn) | inactive | 
21 | Cn1c(=O)n(C)c2cc(CNc3ccc(N4CCOCC4)c(C(=O)O)c3)ccc21 | inactive | 
22 | COC(=O)c1ccc(C23CC4(C2)[C@H](CN(Cc2cccnc2)[C@@H]4c2ccccc2)C3c2ccc(Cl)nc2)cc1 (stereo partly drawn) | inactive | 
23 | CCc1c(O)nc(SCC(=O)N2CCCCC2)n(-c2ccccc2C)c1=O | inactive | 
24 | COC(=O)[C@@H]1C[C@H]2CC[C@H](O)C[C@H]2N1Cc1ccc(N2CCN(C)CC2)cc1 | inactive | 
25 | Cc1cc2nc3c(=O)[nH]c(=O)nc-3n(C[C@H](O)[C@H](O)[C@H](O)CO)c2cc1C |  | 7.94 µM (active)
26 | COC(=O)c1cc(NC(=O)CN2CCC(C(N)=O)(N3CCCCC3)CC2)cc(C(=O)OC)c1 | inactive | 

Row | SMILES | activity change, negative = inhibition | Potency
27 | CC(C)NC(=O)N1CC[C@@]2(CCCN(C(=O)c3cccc(F)c3)C2)C1 | inactive | 
28 | COC(=O)[C@@H]1C[C@@]2(O)[C@H](O)[C@H](O)[C@H](O)C[C@H]2N1Cc1ccc(C)s1 | inactive | 
29 | OCc1n[nH]c(CO)n1 | inactive | 
30 | CCOC(=O)c1cc2n(c1C)-c1ccccc1C2=O | inactive | 
31 | COC(=O)c1ccc(CN(c2ccccc2OC)S(=O)(=O)c2cccs2)o1 | inactive | 
32 | FC(F)(F)c1cc(-c2cccs2)nc(NCc2ccco2)n1 | inactive | 
33 | O=C(Cn1nc(Cc2cccnc2)c2ccccc2c1=O)NCC1CCCO1 (stereo not drawn) | inactive | 
34 | Cc1nc(C)c(C(=O)Nc2cccc(C)c2C)o1 | inactive | 
35 | CCC1=C(OC(=O)N(CC)CC)N2C(=O)OC(=NCCc3c[nH]c4ccccc34)[C@]2(C)[C@H]2C1=CC[C@H]1C(=O)N(CC)C(=O)[C@H]12 | inactive | 
36 | CSCCC1NC2(C(=O)Nc3ccc(Cl)cc32)[C@@H]2C(=O)N(C3CCCC3)C(=O)[C@H]12 (stereo partly drawn) | inactive | 
37 | CC1=C(C(=O)Nc2ccccc2)C(c2cccs2)C(C#N)=C(SCC#N)N1 (stereo not drawn) | inactive | 
38 | COc1cccc(CNC(=O)C2CCN(S(=O)(=O)c3cccc4cccnc34)CC2)c1 | inactive | 
39 | Cc1cc(NC(=O)COC(=O)c2ccc(F)c(S(=O)(=O)N3CCOCC3)c2)no1 | inactive | 
40 | CCn1ncc(Br)c1C(=O)Nc1cc(C)ccc1F | inactive | 
41 | CCc1c(C)nc(N)n2c(SCC(=O)N3CCN(c4ccccc4)CC3)nnc12 | inactive | 
42 | Cn1c(N)c(C(=O)COC(=O)c2cc(C(F)(F)F)nc3c(C(F)(F)F)cccc23)c(=O)n(C)c1=O | inactive | 
43 | CC1(C)Cc2cccc(OCC(=O)Nc3nccs3)c2O1 | inactive | 
44 | CC(C)C[C@H](NC(=O)NCCc1ccc(Cl)cc1)C(=O)O | inactive | 
45 | Nc1ccc2c3c(cccc13)C(=O)NC2=O |  | 12.6 µM (active)
46 | CCCCOc1ccc(-c2nnc(-c3ccco3)o2)cc1 | inactive | 
47 | OCCCN1c2ccccc2Nc2nnc(-c3ccccc3)cc21 | inactive | 
48 | Cc1ccc(C)c(N2CCN(S(=O)(=O)c3ccc4c(c3)oc(=O)n4C)CC2)c1 | inactive | 
49 | CC(=O)N(Cc1cccs1)C1CCOC(C)(C)C1 (stereo not drawn) | inactive | 
50 | CC(=O)NC1CC2CCCC(C1)N2CC(=O)Nc1ccccc1 (stereo not drawn) | inactive | 
51 | O=C(CN1C(=O)CSc2ncccc21)N1CCOCC1 | inactive | 
52 | O=C(c1csnn1)N1CCC[C@@]2(CCN(Cc3nccs3)C2)C1 | inactive | 

Row | SMILES | activity change, negative = inhibition | Potency
53 | CCOc1cc(S(=O)(=O)NCc2ccc3c(c2)OCO3)ccc1F | inactive | 
54 | O=C(Nc1ccc(S(=O)(=O)N2CCCC2)cc1Cl)C1=COCCO1 | inactive | 
55 | CCN1C(=O)c2cccc3c(N)ccc1c23 | inactive | 
56 | CCOc1ccccc1N(CC(=O)NC1CCCCC1)C(=O)CCCC(=O)Nc1ccccn1 | inactive | 
57 | O=C(CCC(=O)N1CCN(S(=O)(=O)c2ccccc2)CC1)NC1CCCc2ccccc21 (stereo not drawn) | inactive | 
58 | CCC/C(O)=C1\C(=O)CC(C)(C)CC1=Nc1ccccc1OC | inactive | 
59 | Nc1nnc(C2CCCC2)s1 | inactive | 
60 | Cc1sc2c(c1C)c(=O)n(-c1ccccc1)c1nncn21 | inactive | 
61 | CC1CN(C(=O)CN2C(=O)NC(C)(c3ccccc3)C2=O)CC(C)O1 (stereo not drawn) | inactive | 
62 | O=[n+]1c2c(n([O-])c3cc(Br)ccc31)CCC2 | inactive | 
63 | CC(=O)c1nc(N2C(=O)C3CC=C(C)CC3C2=O)sc1C (stereo not drawn) | inactive | 
64 | CC(=O)c1ccc(-n2nnnc2SCC(=O)N2CCN(C(=O)c3ccco3)CC2)cc1 | inactive | 
65 | COc1ccc(Cl)cc1S(=O)(=O)N1CCN(CC(=O)C(C)(C)C)CC1 | inactive | 
66 | CCOc1ccc2[nH]c(=O)c(CN(Cc3nnnn3CCc3ccccc3)CC3CCCO3)cc2c1 (stereo not drawn) | inactive | 
67 | Cc1cc(C(=O)Nc2c(C)n(C)n(-c3ccccc3)c2=O)cs1 | inactive | 
68 | Cc1cc(C)c(S(=O)(=O)NCCCN2CCOCC2)cc1Br | inactive | 
69 | COC(=O)Nc1ccc(S(=O)(=O)N(C)CC(F)(F)C(F)F)cc1 | inactive | 
70 | O=C(CC1NCCNC1=O)Nc1ccc(Oc2ccccc2)cc1 (stereo not drawn) | inactive | 
71 | CCNC(=O)CN(c1ccc(C)cc1)S(=O)(=O)c1ccc(SC)cc1 | inactive | 
72 | CCN(CC)C(=O)CSc1nnc(-c2cnccn2)n1-c1ccc(C)cc1 | inactive | 
73 | COc1cc([C@H]2c3cc4c(cc3[C@@H](O[C@@H]3O[C@H]5CO[C@@H](C)O[C@]5(O)C[C@H]3O)[C@@H]3COC(=O)[C@H]23)OCO4)cc(OC)c1O | inactive | 
74 | Cn1nc(-c2ccc(N3CCOCC3)c(NC(=O)c3ccccc3)c2)c2ccccc2c1=O | inactive | 
75 | c1csc(-c2cn3c(n2)SCC3)c1 | inactive | 
76 | C=CCn1c(COc2ccccc2C)nnc1SCC(=O)O | inactive | 
77 | CCCN1[C@H](C(=O)OC)C[C@@]2(O)[C@@H](O)[C@@H](O)[C@@H](O)C[C@@H]12 | inactive | 
78 | Cc1occc1C(=O)Nc1cccc(Cn2cccn2)c1 | inactive | 

Row | SMILES | activity change, negative = inhibition | Potency
79 | CCCc1nc2ccccc2c(=O)n1/N=C/c1ccc(O)c(O)c1 | inactive | 
80 | CN(CCOc1ccc(CC2SC(=O)NC2=O)cc1)c1ccccn1 (stereo not drawn) | -0.73% [at 3.08 µM] | 
81 | S=c1[nH]nc(SCc2ccccc2Cl)c2[nH]cnc12 | -0.607% [at 15.4 µM] | 
82 | Cc1c2cnn(-c3ccccc3)c(=O)c2c(C)n1CCCC(=O)N1CCN(C)CC1 | inactive | 
83 | CCCOc1cccc(C(=O)Nc2nnn(CCC)n2)c1 | inactive | 
84 | CCOC(=O)c1cc2n(c1N)-c1ccccc1C2=O |  | 15.8 µM (active)
85 | Cc1ccc(S(=O)(=O)N2CCC(C(=O)N[C@@H](C)C(=O)NCCc3ccccc3)CC2)cc1 | inactive | 
86 | O=c1c2c(nc3n1CCCCC3)sc1c(O)cccc12 | inactive | 
87 | O=C(CSc1nnc(-c2cccnc2)n1Cc1ccco1)c1ccc(Cl)c(Cl)c1 | inactive | 
88 | FC(F)(F)c1ccc(CN2C[C@@H]3C(c4ccccc4)C4(c5ccccc5)CC3(C4)[C@H]2c2ccccc2)cc1 (stereo partly drawn) | inactive | 
89 | CCOc1ccc(NC(=O)Nc2cc(C)ccc2OC)cc1 | inactive | 
90 | CCCn1c(=O)c2[nH]c(C3CCCC3)nc2n(CCC)c1=O | inactive | 
91 | Cn1cccc1C(=O)N1CCC[C@@]2(CCN(Cc3nccs3)C2)C1 | inactive | 
92 | O=C(NCc1ccc(Cl)cc1)c1cc2c(nc3sccn32)s1 | inactive | 
93 | CCSc1nc2c(c(=O)[nH]1)C(c1cccnc1)C(C(=O)OC(C)C)=C(C)N2 (stereo not drawn) | inactive | 
94 | CCCCCn1c(SCCC(C)C)nc2c1c(=O)[nH]c(=O)n2C | inactive | 
95 | O=S(=O)(NCc1cccnc1)c1ccc(Br)s1 | inactive | 
96 | CC1(C)OC2CC(=O)OC[C@@]23C1CC(=O)[C@]1(C)C3CC[C@@]2(C)C(c3ccoc3)OC(=O)C3O[C@@]321 (stereo partly drawn) | inactive | 
97 | O=c1[nH]nc(CSCc2ccccc2Cl)[nH]1 | inactive | 
98 | CN(C)/C=N/c1cc(=O)n(C)c(=O)n1CC1CC1 | inactive | 
99 | CCOC(=O)N1CCN(C(=O)C2CC(c3ccc(F)cc3)=NO2)CC1 (stereo not drawn) | inactive | 
100 | CCN(CC)CCNC(=O)Cn1cnc2sc(C)c(S(=O)(=O)N3CCOCC3)c2c1=O | inactive | 
101 | Cc1cc(NCc2ccco2)n2c(nc3ccccc32)c1C#N | inactive | 
102 | COc1ccc(-n2c(SCC(=O)OC(C)C)nnc2-c2ccccn2)cc1 | inactive | 
103 | CCC1=C(OC(=O)N(CC)CC)N2C(=O)OC(=NCC3CC3)[C@]2(C)[C@H]2C1=CC[C@H]1C(=O)N(CC(=O)OC)C(=O)[C@H]12 | inactive | 
